High-throughput results as filed in PubChem.
AmpC inh no detg: AmpC beta-lactamase inhibition without detergent. AmpC nitrocefin hydrolysis, absorbance 480 nm, 0.0001% Triton. Potency, µM (doses to about 57.1 µM), hits mostly inhibitors. 330,000 tested, 0.52% active. AID 485341; note: nearly all actives have a fitted effect of over 20% in size
Target sequence (P00811 whole entry, looked up): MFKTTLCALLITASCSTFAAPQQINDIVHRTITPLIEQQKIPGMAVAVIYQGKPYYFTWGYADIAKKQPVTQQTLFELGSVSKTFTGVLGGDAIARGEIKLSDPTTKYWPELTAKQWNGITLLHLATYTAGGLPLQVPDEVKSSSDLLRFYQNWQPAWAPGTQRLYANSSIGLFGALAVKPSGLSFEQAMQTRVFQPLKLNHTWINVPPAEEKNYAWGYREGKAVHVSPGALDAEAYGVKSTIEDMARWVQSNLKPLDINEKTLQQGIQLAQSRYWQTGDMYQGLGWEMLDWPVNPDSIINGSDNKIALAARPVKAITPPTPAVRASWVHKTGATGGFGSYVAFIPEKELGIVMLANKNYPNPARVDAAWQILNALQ
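20 mM phosphate pH 7.0 + 0.01% (detergent screen) or 0.0001% Triton X-100; 5.3 nM AmpC reagent; cpd preinc 15 min RT; nitrocefin (800 uM stock) to start; A480 q20 s × 4 min; Activity was normalised to no-enzyme and no-compound control wells.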
Shiga toxin inh: Shiga toxin inhibition; AID 2315; 290,000 tested, 9.2% active; inhibition, % at 38.7 µM; Vero cells, Shiga toxin protein synthesis inhibition reporter; in the data active = inhibition mostly above about 28%, no sharp cut-off; inactive = mostly below about 43%
CHX counter: affects cycloheximide protein synthesis inhibition readout, counter-screen; 300,000 tested, 12% active; AID 2314; cell reporter, cycloheximide protein synthesis inhibition counterscreen; max response, %; in the data active = max response mostly above about 13%, no sharp cut-off; inactive = mostly below about 14%; note: read at 38.3 µM for the half of the compounds with a filed dose
NS1 inh: influenza NS1 inhibition | 270,000 tested, 0.4% active | Potency, µM (top dose mostly 46.1 µM); calls by dose curve; note: actives are rising curves; nearly all actives have a fitted effect of over 50% in size
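Compounds were scored for reversing the slow growth caused by influenza A NS1 in S. cerevisiae, measured by optical density at 600 nm. Assay medium contained 2% galactose at pH 6.0; NS1-free yeast of the same strain were the positive control.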
AmpC inh detg: blocks E. coli AmpC beta-lactamase in detergent assay. P00811. AmpC hydrolysis of nitrocefin, absorbance 480 nm, 0.01% Triton. Potency, µM (top dose mostly 114 µM), most hits filed as inhibitors. 370,000 tested, 0.041% active. AID 485294; note: nearly all actives have a fitted effect of over 25% in size
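AmpC (5.3 nM in the dispensed reagent) in 20 mM phosphate pH 7.0 with 0.01% (detergent screen) or 0.0001% Triton X-100 was preincubated with compounds for 15 min at room temperature. Nitrocefin was then added from an 800 uM solution, and hydrolysis was followed at 480 nm.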
Hits are given with their value; n = inactive; u = inconclusive; x = no result given; + = active, no number. Shown is part of a subset that was picked to be rich in hits. Unless noted, calls come from the whole dose curve; as a rule, active = well fitted curve in the direction sought with a large enough effect; inconclusive = small, poorly fitted or top-dose-only effect, or another doubt; inactive = no such curve, though single readings can be large; an effect the other way counts as inactive or inconclusive.

SMILES	AmpC inh no detg	Shiga toxin inh	CHX counter	NS1 inh	AmpC inh detg
CSc1ncccc1C(=O)Nc1cc(Cl)ccc1N1CCOCC1	n	x	x	x	x
COC(=O)c1cc(S(=O)(=O)NCCN2CCN(c3ccccc3F)CC2)c[nH]1	n	n	n	n	n
Cc1ccc(NC(=O)CCN2C(=O)c3ccccc3S2(=O)=O)cc1C	n	x	x	x	n
N#Cc1cc2c(N)c(C(=O)Nc3ccccc3)sc2nc1N	n	90.2	36.4	n	n
NC(=O)NCCC1=CCCCC1	n	n	n	n	n
Cc1cc(=O)n2c(n1)SCOC2	n	n	n	n	n
CCCN(c1ccc(OCC)cc1)c1ncnc2nc[nH]c12	0.71µM	n	n	n	u
Cc1ccc(CNC(=O)C2CC(c3cccc([N+](=O)[O-])c3)=NO2)o1 (stereo unspecified)	n	64	33	n	n
Cc1c(CC(=O)NCC(C)C)c(=O)oc2cc3c(cc12)CCC(C)(C)O3	n	41	23	n	n
N=c1oc2ccccc2cc1C(=O)Nc1ccccc1	n	116	46	n	n
O=C(NCCc1ccc(Cl)cc1)c1nnc(Cc2ccc(Cl)cc2Cl)o1	x	x	x	x	n
CCOC(=O)c1ccccc1NC(=O)Cn1c(=O)n(CCCC(=O)NCc2ccc3c(c2)OCO3)c(=O)c2ccccc21	x	x	x	x	n
C/C(=N\Nc1ccc(F)cc1F)c1ccccc1O	n	79	28	x	n
COc1ccccc1/C=N/OC(=O)c1ccc(C)cc1	n	n	11.3	n	n
C[C@@H]1NC(=O)/C(=C\c2ccccc2Br)NC1=O	n	n	n	n	n
CC1(C)CC(c2nc(-c3ccccc3)cs2)CCS1 (stereo unspecified)	n	n	16	n	n
COc1cc(NC(=O)CN2CCC(C)CC2)c(C)cc1[N+](=O)[O-]	n	+	n	n	n
CC(=O)C(Sc1nn(C)c(=S)s1)C(=O)Nc1ccccc1 (stereo unspecified)	n	113	51	n	n
CCCCCCN1C=CC(=C2C(=O)c3ccccc3C2=O)C=C1	n	45.7	36.6	n	n
N/C(=N\OC(=O)COc1cc(Cl)c(Cl)cc1Cl)c1ccncc1	n	n	n	x	u
Cc1cccc(NC(=O)c2cnn(-c3ccccc3)c2-n2cccc2)c1C	x	x	x	x	n
O=C(Nc1nccs1)c1cccc(N2C(=O)C3C4C=CC(C4)C3C2=O)c1 (stereo unspecified)	n	n	n	n	n
Cc1nn(-c2ccccc2)c(Cl)c1/C=N/NC(=O)c1cccc(S(=O)(=O)N2CCCC2)c1	n	n	n	n	n
CCOc1ccc(CNC(=O)C2CCCN(c3nn4cc(-c5ccc(OC)cc5)nc4s3)C2)cc1 (stereo unspecified)	x	x	x	x	n
Cc1sc2ncn(CC(=O)Nc3cccc(C(F)(F)F)c3)c(=O)c2c1S(=O)(=O)N1CCN(C)CC1	x	x	x	x	n
SMILES	AmpC inh no detg	Shiga toxin inh	CHX counter	NS1 inh	AmpC inh detg
N#CC1=C(N)Oc2n[nH]c(-c3cccnc3)c2C1c1ccc([N+](=O)[O-])o1 (stereo unspecified)	n	n	20.4	x	n
N#C/C(=N\Nc1ccc(Cl)cc1)C(=N)N1CCCCC1	n	+	n	n	n
N#Cc1ccccc1CCN1C(=O)c2ccccc2C1=O	n	x	41	n	n
Cc1ccc(NC(=S)N2CCCC(O)C2)cc1 (stereo unspecified)	n	69.4	20.3	x	n
CCOc1ccc(Oc2ccc(C(F)(F)F)cc2N)cc1	n	n	16	n	n
COc1ccc(C(=O)CNc2ccc(C)cc2C)cc1	n	n	25	n	n
Clc1ccc(OCCSc2ncccn2)cc1	n	117	55	n	n
Cc1nc(-c2cccs2)sc1C(=O)O	n	n	n	n	n
O=C(c1ccc2nc(N3CCOCC3)sc2c1)N1CCCC1	n	n	n	n	u
O=C(CCN1CCN(c2ccccc2)CC1)N/N=C/c1ccc(O)c(O)c1O	n	n	n	n	n
NS(=O)(=O)c1ccc(CCNC(=O)c2ccc(Br)s2)cc1	n	n	n	x	n
N/C(=N\OC(=O)COc1ccc(Br)cc1Cl)c1ccncc1	n	120.9	88.3	n	n
COc1ccc(S(=O)(=O)CCC(=O)NC2CCCCC2)cc1	n	n	n	n	u
